Data published in PubChem BioAssay AID1159580 (chemical genetic matrix, 2015).
Values joined by “and” are separate entries in the source; they are usually repeats but may differ in a detail not shown here. Equal entries are not always repeated. Among all 5,500 compounds or so, about 2,000 (36%) were called active. Not shown: some 18% with an inconclusive outcome. Cut-off read from the data, not from the text of the source: active = normalized growth mostly below about 0.91 (no sharp cut-off); inconclusive = no clear call, values can overlap the other calls; inactive = mostly above about 0.92. The list shows a part of the results.

Test: chemical genetic growth profiling, strain panel (AID 1159580);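 note: tested at 20 µM; growth read once vehicle control cultures reached saturation at 30 °C; 1 = growth at the plate median or of vehicle wells; lower values mean less growth of the strain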
Details: S. cerevisiae deletion strains, growth OD

Measured: normalized growth

CCOC(=O)CCC(=O)O[C@H]1[C@H](O[C@@H]2[C@@H](C)[C@H](O[C@H]3C[C@@](C)(OC)[C@@H](O)[C@H](C)O3)[C@@H](C)C(=O)O[C@H](CC)[C@@](C)(O)[C@H](O)[C@@H](C)C(=O)[C@H](C)C[C@@]2(C)O)O[C@H](C)C[C@@H]1N(C)C
inactive: locus YAL021C, strain ccr4, active compounds read low 1.01 | locus YAL026C, strain drs2, active compounds read low 1.02 | locus YAL030W, strain snc1, active compounds read low 0.99 | locus YBL061C, strain skt5, active compounds read low 0.994 | locus YBR009C, strain hhf1, active compounds read low 0.993 | locus YBR021W, strain FUR4, active compounds read low 0.997 | locus YBR023C, strain chs3, active compounds read low 0.999 | locus YBR171W, strain sec66, active compounds read low 1.01 | locus YBR229C, strain ROT2, active compounds read low 0.949 | locus YBR231C, strain swc5, active compounds read low 0.971 | locus YBR279W, strain paf1, active compounds read low 1.01 | locus YCL011C, strain gbp2, active compounds read low 1.01 | locus YCL016C, strain dcc1, active compounds read low 0.992 | locus YCL029C, strain bik1, active compounds read low 0.99 | locus YCL069W, strain vba3, active compounds read low 1 | locus YCR088W, strain abp1, active compounds read low 1.01 | locus YDL005C, strain med2, active compounds read low 0.994 | locus YDL035C, strain GPR1, active compounds read low 0.945 | locus YDL040C, strain nat1, active compounds read low 0.995 | locus YDL074C, strain BRE1, active compounds read low 0.962 | locus YDL101C, strain DUN1, active compounds read low 0.977 | locus YDL134C, strain PPH21, active compounds read low 0.963 | locus YDL185W, strain tfp1, active compounds read low 0.971 | locus YDL192W, strain arf1, active compounds read low 0.985 | locus YDR001C, strain nth1, active compounds read low 1.01 | locus YDR069C, strain doa4, active compounds read low 0.983 | locus YDR101C, strain arx1, active compounds read low 0.953 | locus YDR137W, strain rgp1, active compounds read low 1.01 | locus YDR150W, strain NUM1, active compounds read low 0.988 | locus YDR159W, strain sac3, active compounds read low 0.979 | locus YDR162C, strain NBP2, active compounds read low 0.955 | locus YDR195W, strain ref2 0.956 | locus YDR297W, strain sur2, active compounds read low 1 | locus YDR318W, strain mcm21, active compounds read low 0.996 | locus YDR334W, strain swr1, active compounds read low 1 | locus YDR335W, strain msn5, active compounds read low 0.993 | locus YDR388W, active compounds read low 0.984 | locus YDR392W, strain spt3, active compounds read low 1.03 | locus YDR502C, strain sam2, active compounds read low 0.991 | locus YEL003W, strain gim4, active compounds read low 1.01 | locus YEL037C, strain rad23, active compounds read low 1.01 | locus YEL061C, strain CIN8 (second series), active compounds read low 1.02 | locus YEL061C, strain CIN8, active compounds read low 0.989 | locus YER015W, strain faa2, active compounds read low 0.986 | locus YER016W, strain bim1, active compounds read low 1.01 | locus YER110C, active compounds read low 0.99 | locus YER111C, strain swi4, active compounds read low 0.996 | locus YER155C, strain BEM2 (second series), active compounds read low 0.985 | locus YER155C, strain BEM2, active compounds read low 0.999 | locus YER167W, strain BCK2, active compounds read low 0.999 | locus YFR010W, strain ubp6, active compounds read low 1.03 | locus YGL078C, strain dbp3, active compounds read low 0.994 | locus YGL086W, strain mad1, active compounds read low 0.972 | locus YGL167C, strain pmr1, active compounds read low 1 | locus YGL173C, strain kem1, active compounds read low 1 | locus YGL227W, strain vid30, active compounds read low 1.01 | locus YGL240W, strain doc1, active compounds read low 0.975 | locus YGL248W, strain PDE1, active compounds read low 0.986 | locus YGL253W, strain hxk2, active compounds read low 1.01 | locus YGR135W, strain pre9, active compounds read low 1.05 | locus YGR252W, strain gcn5, active compounds read low 1.07 | locus YHR013C, strain ard1, active compounds read low 0.997 | locus YHR027C, strain rpn1, active compounds read low 1.02 | locus YHR030C, strain SLT2, active compounds read low 0.995 and 1.03 | locus YHR079C, strain IRE1 (second series), active compounds read low 0.962 | locus YHR079C, strain IRE1, active compounds read low 1.04 | locus YHR094C, strain hxt1, active compounds read low 0.985 | locus YHR129C, strain ARP1, active compounds read low 0.986 | locus YHR142W, strain chs7, active compounds read low 1.03 | locus YHR200W, strain rpn10, active compounds read low 0.98 | locus YIL066C, strain RNR3, active compounds read low 0.974 | locus YIL073C, strain SPO22, active compounds read low 1 | locus YIL125W, strain kgd1, active compounds read low 0.985 | locus YIR030C, strain dcg1, active compounds read low 0.997 | locus YJL092W, strain hpr5, active compounds read low 1.01 | locus YJL095W, strain BCK1 (second series), active compounds read low 0.99 | locus YJL095W, strain BCK1, active compounds read low 0.99 and 1.02 | locus YJL115W, strain asf1, active compounds read low 1 | locus YJL129C, strain trk1, active compounds read low 1 | locus YJL134W, strain LCB3, active compounds read low 0.993 | locus YJL154C, strain vps35, active compounds read low 1.01 | locus YJL164C, strain tpk1, active compounds read low 0.999 | locus YJL166W, strain qcr8, active compounds read low 0.993 | locus YJL168C, strain set2, active compounds read low 0.985 | locus YJL187C, strain SWE1 (second series), active compounds read low 0.991 | locus YJR043C, strain POL32, active compounds read low 0.963 | locus YJR066W, strain TOR1, active compounds read low 0.89 | locus YJR075W, strain HOC1, active compounds read low 0.983 | locus YKL009W, strain mrt4, active compounds read low 0.971 | locus YKL068W, active compounds read low 0.987 | locus YKL085W, strain MDH1 (second series), active compounds read low 0.995 | locus YKL085W, strain MDH1, active compounds read low 0.995 | locus YKL160W, strain elf1, active compounds read low 1 | locus YKR001C, strain vps1, active compounds read low 0.981 | locus YKR026C, strain gcn3, active compounds read low 1.01 | locus YKR091W, strain srl3, active compounds read low 1 | locus YLL001W, strain dnm1, active compounds read low 1 | locus YLL026W, active compounds read low 0.991 | locus YLL041C, strain sdh2, active compounds read low 1 | locus YLR027C, strain aat2, active compounds read low 0.986 | locus YLR039C, strain RIC1, active compounds read low 0.932 | locus YLR058C, strain SHM2, active compounds read low 0.975 | locus YLR102C, strain apc9, active compounds read low 0.986 | locus YLR113W, strain HOG1, active compounds read low 1.11 | locus YLR221C, strain rsa3, active compounds read low 1 | locus YLR258W, strain gsy2, active compounds read low 0.983 | locus YLR262C, strain YPT6 (second series), active compounds read low 1.04 | locus YLR262C, strain YPT6, active compounds read low 0.885 | locus YLR268W, strain sec22, active compounds read low 0.97 | locus YLR320W, strain mms22, active compounds read low 0.996 | locus YLR330W, strain CHS5, active compounds read low 0.985 | locus YLR342W, strain FKS1 (second series), active compounds read low 0.985 | locus YLR342W, strain FKS1, active compounds read low 0.985 | locus YLR357W, strain rsc2, active compounds read low 0.982 | locus YLR370C, strain arc18, active compounds read low 1.02 | locus YLR371W, strain rom2, active compounds read low 0.992 | locus YLR384C, strain iki3, active compounds read low 0.981 | locus YLR418C, strain cdc73, active compounds read low 1.01 | locus YML016C, strain PPZ1, active compounds read low 0.987 | locus YML032C, strain rad52, active compounds read low 0.982 | locus YML120C, strain ndi1, active compounds read low 0.995 | locus YML124C, strain tub3, active compounds read low 0.988 | locus YMR058W, strain fet3, active compounds read low 1.01 | locus YMR078C, strain ctf18, active compounds read low 0.983 | locus YMR125W, strain sto1, active compounds read low 1.01 | locus YMR129W, active compounds read low 0.993 | locus YMR205C, strain PFK2, active compounds read low 0.99 | locus YMR223W, strain ubp8, active compounds read low 1.03 | locus YMR231W, strain pep5, active compounds read low 0.998 | locus YMR263W, strain SAP30, active compounds read low 0.984 | locus YMR307W, strain GAS1, active compounds read low 0.97 | locus YNL067W, strain RPL9B, active compounds read low 0.992 | locus YNL071W, strain lat1, active compounds read low 0.996 | locus YNL153C, strain GIM3, active compounds read low 0.983 | locus YNL183C, strain NPR1, active compounds read low 0.981 | locus YNL209W, strain ssb2, active compounds read low 0.991 | locus YNL233W, strain BNI4, active compounds read low 0.988 | locus YNL248C, strain rpa49, active compounds read low 1.04 | locus YNL250W, strain rad50, active compounds read low 0.99 | locus YNL271C, strain bni1, active compounds read low 0.997 | locus YNL298W, strain CLA4, active compounds read low 0.99 | locus YNL307C, strain MCK1, active compounds read low 0.989 | locus YNL322C, strain KRE1 (second series), active compounds read low 0.988 | locus YNL322C, strain KRE1, active compounds read low 0.995 | locus YNR049C, strain mso1, active compounds read low 0.988 | locus YNR052C, strain pop2, active compounds read low 1 | locus YOL012C, strain htz1 0.719 | locus YOL147C, strain pex11, active compounds read low 0.995 | locus YOR001W, strain rrp6, active compounds read low 1 | locus YOR061W, strain CKA2, active compounds read low 0.966 | locus YOR069W, strain VPS5, active compounds read low 0.991 | locus YOR070C, strain gyp1, active compounds read low 0.991 | locus YOR080W, strain dia2, active compounds read low 0.978 | locus YOR083W, strain WHI5, active compounds read low 1.02 | locus YOR106W, strain vam3, active compounds read low 0.989 | locus YOR136W, strain idh2, active compounds read low 0.982 | locus YOR144C, strain elg1, active compounds read low 0.987 | locus YOR184W, strain ser1, active compounds read low 0.98 | locus YOR231W, strain MKK1, active compounds read low 1.07 | locus YOR265W, strain rbl2, active compounds read low 0.984 | locus YOR270C, strain vph1, active compounds read low 1.03 | locus YOR290C, strain snf2, active compounds read low 1.03 | locus YOR316C, strain cot1, active compounds read low 0.975 | locus YPL051W, strain arl3, active compounds read low 0.988 | locus YPL078C, strain atp4, active compounds read low 0.991 | locus YPL106C, strain sse1, active compounds read low 0.986 | locus YPL240C, strain hsp82, active compounds read low 1.01 | locus YPL241C, strain CIN2, active compounds read low 0.979 | locus YPL256C, strain CLN2, active compounds read low 1.05 | locus YPR119W, strain clb2, active compounds read low 0.988 | locus YPR141C, strain kar3, active compounds read low 0.987 | locus YPR163C, strain tif3, active compounds read low 0.989 | locus YPR167C, strain met16, active compounds read low 0.991 | strain wtn01, active compounds read low 0.99
